The results in this text go back to paper PMC7862700, “An all-to-all approach to the identification of sequence-specific readers for epigenetic DNA modifications on cytosine”.

Common to all, as to assay: DAPPL (digital affinity profiling via proximity ligation, sequencing); 10 mM Tris-HCl pH 7.5, 50 mM NaCl, 1 mM DTT, 4% glycerol, room temperature, 30 min; GST-TFs on glutathione beads, 16-mer random dsDNA library, 0.1% formaldehyde crosslink after washing; high values mean tight binding
Settings in all cases: protein: recombinant; tags: N-terminal GST; dsDNA, one strand shown

In one test the target is T1, GABPA (Homo sapiens, UniProt Q06546 1-454).
T1 sequence: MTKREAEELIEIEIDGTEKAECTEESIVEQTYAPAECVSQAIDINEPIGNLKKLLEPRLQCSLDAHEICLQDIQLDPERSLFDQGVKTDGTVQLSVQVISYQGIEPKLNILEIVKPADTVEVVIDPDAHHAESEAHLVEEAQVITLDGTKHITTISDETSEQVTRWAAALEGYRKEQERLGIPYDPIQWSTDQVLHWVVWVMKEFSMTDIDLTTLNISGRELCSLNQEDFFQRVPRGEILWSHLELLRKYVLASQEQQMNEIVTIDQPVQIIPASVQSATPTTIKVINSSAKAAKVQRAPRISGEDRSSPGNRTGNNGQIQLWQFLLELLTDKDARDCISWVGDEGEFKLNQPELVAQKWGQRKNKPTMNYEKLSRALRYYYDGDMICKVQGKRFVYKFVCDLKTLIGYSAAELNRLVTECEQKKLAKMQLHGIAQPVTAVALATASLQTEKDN
The method, boiled down:
(§1)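 Each value of binding signal is a hexamer's read frequency for a factor divided by the same hexamer's frequency in the tag-only sample. Barcoded, bead-captured GST fusions of human transcription factors made in yeast were pooled with that sample and incubated with 200 nmole of a random double-stranded 16-mer DNA library in Tris/NaCl/DTT/glycerol buffer at room temperature for 30 min. Washing, 0.1% formaldehyde crosslinking, proximity ligation, PCR and Illumina NextSeq500 sequencing followed.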

The target in the next test is T2, ERG (Homo sapiens, UniProt P11308 1-479).
T2 sequence: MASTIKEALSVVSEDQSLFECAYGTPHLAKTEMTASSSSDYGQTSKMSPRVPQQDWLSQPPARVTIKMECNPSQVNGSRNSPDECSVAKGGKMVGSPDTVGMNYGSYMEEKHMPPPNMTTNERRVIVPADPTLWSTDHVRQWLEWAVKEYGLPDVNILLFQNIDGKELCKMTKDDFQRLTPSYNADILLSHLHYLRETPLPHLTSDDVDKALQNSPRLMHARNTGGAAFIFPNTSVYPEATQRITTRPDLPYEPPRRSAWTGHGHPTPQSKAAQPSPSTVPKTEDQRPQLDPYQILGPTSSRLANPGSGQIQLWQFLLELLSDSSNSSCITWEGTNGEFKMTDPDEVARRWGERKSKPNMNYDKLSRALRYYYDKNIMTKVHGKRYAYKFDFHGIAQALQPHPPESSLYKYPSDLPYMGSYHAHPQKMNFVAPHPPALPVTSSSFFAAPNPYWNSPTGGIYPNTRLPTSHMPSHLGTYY
The method, boiled down: as §1

The target of a further test is ELF1 (Homo sapiens, UniProt P32519 1-619). The method, boiled down: as §1
Sequence of ELF1 (P32519 whole entry): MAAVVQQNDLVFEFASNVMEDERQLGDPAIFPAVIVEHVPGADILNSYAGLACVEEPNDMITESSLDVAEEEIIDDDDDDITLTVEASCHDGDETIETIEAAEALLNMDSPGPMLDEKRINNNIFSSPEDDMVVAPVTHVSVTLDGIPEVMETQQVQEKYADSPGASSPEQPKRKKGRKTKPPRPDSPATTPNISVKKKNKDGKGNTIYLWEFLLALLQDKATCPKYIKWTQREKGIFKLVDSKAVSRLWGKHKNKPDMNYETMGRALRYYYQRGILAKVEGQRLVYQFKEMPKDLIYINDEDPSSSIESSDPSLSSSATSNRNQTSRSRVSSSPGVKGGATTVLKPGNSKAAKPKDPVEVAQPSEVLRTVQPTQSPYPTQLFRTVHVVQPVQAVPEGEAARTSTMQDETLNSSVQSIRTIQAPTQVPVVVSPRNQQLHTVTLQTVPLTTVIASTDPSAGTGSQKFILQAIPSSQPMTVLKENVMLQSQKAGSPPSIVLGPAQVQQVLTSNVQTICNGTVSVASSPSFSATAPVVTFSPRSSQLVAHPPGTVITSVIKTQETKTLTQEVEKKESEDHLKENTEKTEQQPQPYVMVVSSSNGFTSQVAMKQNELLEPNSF
The target in another test is ETV5 (Homo sapiens, UniProt P41161 1-510). The method, boiled down:
as §1

A further test concerns the target T3, SPIC (Homo sapiens, UniProt Q8N5J4 1-248).
T3 sequence: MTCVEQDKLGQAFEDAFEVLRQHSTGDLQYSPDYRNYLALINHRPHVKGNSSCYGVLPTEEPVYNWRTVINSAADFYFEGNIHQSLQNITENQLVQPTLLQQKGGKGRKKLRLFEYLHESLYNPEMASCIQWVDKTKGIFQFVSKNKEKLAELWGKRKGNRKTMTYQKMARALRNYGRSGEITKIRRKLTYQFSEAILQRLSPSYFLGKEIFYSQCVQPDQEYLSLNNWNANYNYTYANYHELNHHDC
The method, boiled down: as §1

For another test, the target named is ELF4 (Homo sapiens, UniProt Q99607 1-663). The method, boiled down:
as §1

The next test has as its target T4, ELK4 (Homo sapiens, UniProt P28324-2 1-405).
T4 sequence: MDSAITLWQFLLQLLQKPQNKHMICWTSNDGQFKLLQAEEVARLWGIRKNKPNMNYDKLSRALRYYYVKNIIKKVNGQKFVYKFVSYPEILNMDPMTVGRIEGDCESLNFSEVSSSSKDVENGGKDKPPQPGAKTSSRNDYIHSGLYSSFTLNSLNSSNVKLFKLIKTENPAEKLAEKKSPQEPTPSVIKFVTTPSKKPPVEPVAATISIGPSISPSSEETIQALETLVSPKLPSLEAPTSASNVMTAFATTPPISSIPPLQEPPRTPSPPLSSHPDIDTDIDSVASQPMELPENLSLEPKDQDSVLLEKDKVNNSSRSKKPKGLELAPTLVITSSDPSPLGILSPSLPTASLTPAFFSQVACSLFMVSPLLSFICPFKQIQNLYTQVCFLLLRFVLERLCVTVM
The method, boiled down: as §1

Sequence of ELF4 (Q99607 whole entry): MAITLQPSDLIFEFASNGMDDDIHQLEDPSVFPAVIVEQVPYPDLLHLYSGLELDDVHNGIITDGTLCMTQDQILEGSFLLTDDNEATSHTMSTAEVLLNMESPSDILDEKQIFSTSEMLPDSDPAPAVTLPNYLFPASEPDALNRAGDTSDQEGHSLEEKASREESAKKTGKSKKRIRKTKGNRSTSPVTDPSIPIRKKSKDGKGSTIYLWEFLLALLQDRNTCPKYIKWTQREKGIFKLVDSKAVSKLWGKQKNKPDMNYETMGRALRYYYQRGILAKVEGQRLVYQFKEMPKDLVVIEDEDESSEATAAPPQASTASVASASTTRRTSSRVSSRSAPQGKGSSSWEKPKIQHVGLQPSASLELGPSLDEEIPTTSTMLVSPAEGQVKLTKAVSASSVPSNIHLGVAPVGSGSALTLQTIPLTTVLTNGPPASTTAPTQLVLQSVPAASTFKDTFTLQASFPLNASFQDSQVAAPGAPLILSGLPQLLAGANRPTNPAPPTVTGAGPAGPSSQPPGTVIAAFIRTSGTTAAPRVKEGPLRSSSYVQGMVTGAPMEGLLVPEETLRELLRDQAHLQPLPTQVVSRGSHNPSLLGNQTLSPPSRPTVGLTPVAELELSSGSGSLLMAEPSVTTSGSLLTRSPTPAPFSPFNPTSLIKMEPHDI
Sequence of ETV5 (P41161 whole entry): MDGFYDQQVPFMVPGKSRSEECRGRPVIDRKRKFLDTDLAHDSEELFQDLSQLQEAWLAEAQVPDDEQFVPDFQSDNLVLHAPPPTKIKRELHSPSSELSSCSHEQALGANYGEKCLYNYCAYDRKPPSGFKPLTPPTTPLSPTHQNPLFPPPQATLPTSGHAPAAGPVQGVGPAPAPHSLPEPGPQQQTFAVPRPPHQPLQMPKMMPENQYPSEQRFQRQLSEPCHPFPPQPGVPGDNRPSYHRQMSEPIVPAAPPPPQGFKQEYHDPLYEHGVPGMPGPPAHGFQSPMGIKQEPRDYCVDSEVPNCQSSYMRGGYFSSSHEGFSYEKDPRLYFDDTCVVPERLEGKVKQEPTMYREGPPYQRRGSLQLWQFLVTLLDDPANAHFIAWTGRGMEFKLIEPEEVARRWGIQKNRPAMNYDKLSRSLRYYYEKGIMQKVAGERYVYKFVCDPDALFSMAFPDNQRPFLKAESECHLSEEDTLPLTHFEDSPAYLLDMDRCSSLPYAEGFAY

As for ACGCTC, the binding signal in the test with GABPA is 1.05 fold enrichment (6-mer frequency, TF over GST control); with ERG it was 1.01 fold enrichment (6-mer frequency, TF over GST control); with ELF1, 1.07 fold enrichment (6-mer frequency, TF over GST control); with ETV5, 1.01 fold enrichment (6-mer frequency, TF over GST control); in the test with SPIC it was 1 fold enrichment (6-mer frequency, TF over GST control); in the test with ELF4, 1.08 fold enrichment (6-mer frequency, TF over GST control). In the test with ELK4, the binding signal was 1.01 fold enrichment (6-mer frequency, TF over GST control).
